A selection: hits, their analogues and other compounds. The true share with any hit is near 4%.
tim23-1 inh – tim23-1 yeast growth inhibition. inhibition, % at 20 µM. S. cerevisiae tim23-1 growth, BacTiter-Glo luminescence, 24 h. 1.3% of 330,000 active;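 active = growth inhibition of the mutant yeast at or above 50%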;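 also: temperature-sensitive mutant grown at 25 °C; plate controls were DMSO-treated mutant yeast for no effect and medium wells lacking yeast for full effect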
NALP1 inh – blocks the NALP1 inflammasome reconstituted in yeast | AID 2071 | S. cerevisiae NALP1/ASC/caspase-1 growth, X-gal OD620, 72 h | 0.61% of 280,000 active | inhibition, % at 10 µM; in the data active = inhibition mostly above about 24%, no sharp cut-off; inactive = mostly below about 32%
TIM10 inh – growth inhibitors of TIM10 yeast strain. inhibition, % at 10 µM. AID 463195. 1.4% of 330,000 active. S. cerevisiae TIM10 strain growth, BacTiter-Glo luminescence, 24 h;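 active = inhibition of 40% or more at the single tested concentration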;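 also: wild-type TIM10 isogenic control strain grown at permissive 25 °C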
NLRP3 yeast inh – blocks the NALP3 inflammasome reconstituted in yeast. inhibition, % at 10 µM. Yeast reconstituted NLRP3/ASC/caspase-1, beta-gal luminescence, 24 h. 0.39% of 330,000 active;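 active = inhibition of 50% or more; inactive = inhibition below 50%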;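 also: plate controls were induced DMSO wells for no effect and uninduced yeast grown without galactose for full effect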
tim10-1 inh – tim10-1 yeast growth inhibition. S. cerevisiae tim10-1 ts strain growth, BacTiter-Glo, 24 h. inhibition, % at 20 µM. 2.2% of 330,000 active. AID 463190;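 active = inhibition of at least 40%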;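 also: mutant grown at 25 °C; 0% = DMSO wells with yeast and 100% = wells holding no yeast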
Starred values were filed as active, the others as inactive; x = no result given.

SMILES | tim23-1 inh | NALP1 inh | TIM10 inh | NLRP3 yeast inh | tim10-1 inh
C=CCn1c(SCC(=O)c2c(N)n(C)c(=O)n(C)c2=O)nnc1-c1ccccc1F | 2.7 | 36.8* | 0.6 | -3.8 | 6.5
CC(C)Oc1ccc(C(=O)Nc2cc(S(=O)(=O)N3CCOCC3)ccc2N2CCOCC2)cc1 | 24.1 | x | 4.6 | 18.4 | 12.6
CCc1cc(C(=O)N/N=C/c2c(C)[nH]c3ccccc23)cs1 | 19.9 | 23.5 | 18.9 | 10.1 | 12.6
O=C(c1cc(COc2ccc(F)cc2Cl)on1)N1CC2C[C@@H]3CC1C[C@H](C2)C3 | 2.5 | 21.5 | 4.5 | 8.0 | 5.6
COc1ccc2[nH]c(=O)c(CN(C(=O)c3ccco3)C3CCCCC3)cc2c1 | 5.9 | 26.1* | -8.5 | 9.8 | 18.2
CSc1nc(S(=O)(=O)c2ccc(C)cc2)c(Cl)s1 | 17.5 | -31.3 | -24.6 | -51.0 | 18.2
CCC(C(=O)OC)n1cnc2c(nnn2-c2ccc(C)cc2)c1=O (centres undefined) | -11.9 | 11.4 | -19.7 | 15.4 | -19.3
O=C(Nc1ccccc1)Nc1nnc(-c2ccccc2)o1 | 6.0 | 25.2* | 9.4 | 13.9 | -1.5
COc1ccc(OCc2cc(C(=O)N3CCN(CC4CC4)CC3)no2)c(Cl)c1 | 22.7 | 28.4* | 4.6 | 17.9 | -11.4
CC(=O)/C(N=Nc1ccc(C(=O)O)cc1)=C(\C)O | 18.3 | 42.7* | 12.5 | 22.2 | 9.4
Cc1ccc([N+](=O)[O-])cc1NC(=S)NC(=O)C(C)(C)C | 26.1 | -8.5 | 15.3 | 28.4 | 15.7
O=C(N/N=C/c1cccc(Oc2ccccc2)c1)c1ccccc1Br | 35.6 | 32.4* | -16.5 | 18.5 | 25.3
C=CCn1cnnc1SCC(=O)Nc1cccnc1Cl | 0.9 | x | -4.8 | 3.2 | 2.5
CC(=O)c1cccc(CN2CCC(n3nccc3NC(=O)CCOc3ccccc3)CC2)c1 | -1.0 | 31.3* | 4.2 | 17.8 | -2.7
O=C(N/N=C/c1ccc(N2CCCCC2)o1)c1ccccc1[N+](=O)[O-] | 13.4 | 38.7 | -4.3 | -1.1 | 2.5
CCOc1ccccc1NC(=O)c1ccccc1NC(=O)c1ccco1 | 11.8 | 21.5 | 9.6 | 6.1 | 19.2
O=C(c1ccccc1Cl)N1CCN(Cc2ccc3c(c2)OCO3)CC1 | 0.5 | 11.4 | -2.1 | 7.9 | -15.2
CN(C)/C=C/C(=O)c1ccc(Cl)c([N+](=O)[O-])c1 | 9.9 | 7.9 | 0.7 | -6.2 | 8.4
CCCN(c1ccc(OCC)cc1)S(=O)(=O)c1ccc2c(c1)NC(=O)CO2 | 7.9 | 23.8 | -6.5 | 22.7 | 8.6
N[C@H]1C(O)O[C@H](CO)[C@@H](O)[C@@H]1O (some centres undefined) | -13.1 | x | -2.3 | -3.1 | -5.7
Cc1ccc(C(=O)OCC(=O)NC(C)C)cc1S(=O)(=O)N1CCOCC1 | 13.3 | 23.8* | 0.1 | 9.5 | -4.7
O=C(CCN1C(=O)C2C3C=CC(C3)C2C1=O)NC1CCCCC1 (centres undefined) | 13.3 | 36.8* | 12.4 | 3.0 | 17.1
COc1ccc(CCn2c(SCCN3CCCCC3)nc3ccccc3c2=O)cc1OC | -2.7 | 34.1* | 10.1 | -2.9 | 6.5
CCN(CC)S(=O)(=O)c1cccc(NC(=O)Nc2cccc(C(F)(F)F)c2)c1 | 11.8 | 36.7* | 17.9 | -14.0 | 39.2
COc1ccc(-c2csc3ncnc(N4CCN(c5ccccc5O)CC4)c23)cc1 | 40.2 | -1.4 | 2.5 | 16.8 | 26.3
SMILES | tim23-1 inh | NALP1 inh | TIM10 inh | NLRP3 yeast inh | tim10-1 inh
COc1nnc(-c2ccc(N3CCOCC3)c(NC(C)=O)c2)c2ccccc12 | 19.6 | -1.3 | 5.6 | 12.0 | 22.0
Cc1ccc2nc(N(CCN(C)C)C(=O)/C=C/c3cccs3)sc2c1 | 27.4 | 56.5* | 24.5 | 36.7 | 35.7
CCOC(=O)C1=C(CS(=O)(=O)c2ccc(F)cc2)NC(=O)NC1c1ccc(O)c(O)c1 (centres undefined) | -5.2 | 18.2 | 2.7 | 10.6 | 0.4
N/C(=N\OC(=O)CCCOc1ccccc1)c1ccncc1 | 13.4 | 14.9 | -3.0 | 5.5 | 10.8
O=C(NCc1csc(-c2cccs2)n1)c1cccc(Cl)c1 | 24.1 | -0.3 | -3.2 | 31.2 | -16.0
O=C(CNC(=O)c1cccs1)N/N=C/c1ccco1 | -0.7 | 29.2* | 4.8 | 12.5 | -4.6
Cc1ccc(S(=O)(=O)NC(=O)Nc2ccc(OC(F)F)cc2)cc1 | 6.4 | 35.8* | 2.3 | 9.1 | 3.8
O=C(NC12CC3CC(CC(C3)C1)C2)c1ccc(-c2ccc(Cl)cc2)o1 | 14.1 | 16.9 | 31.2 | 6.7 | 26.6
O=C(CSc1ncnc2c1oc1ccccc12)Nc1ccccc1C(F)(F)F | 8.2 | 20.4 | -8.4 | 23.2 | 11.3
O=C(c1ccccc1)N1CCSc2sccc2C1=O | x | 14.8 | x | x | x
Cc1ccc(CN2CCC(c3cc(-c4ccc(Cl)cc4)n[nH]3)CC2)cc1 | -180.8 | 35.2* | -169.1 | 40.8 | -253.9
Cc1cccc(C(=O)N2CCN(Cc3nc4sc5c(c4c(=O)[nH]3)CCCC5)CC2)c1 | 2.3 | 3.6 | 21.5 | 2.6 | 13.3
CC(=O)c1ccc(OCCCC(=O)N(CCC2=CCCCC2)c2c(N)n(Cc3ccccc3)c(=O)[nH]c2=O)cc1 | 11.7 | x | 16.6 | 3.8 | 12.1
Cn1cc(CN2CCN(c3ccccc3)CC2)c2ccccc21 | 9.6 | 26.4* | 14.9 | 13.4 | 22.0
Cc1cccc(NC(=O)CCC(=O)N2CCOCC2)n1 | -2.0 | x | 1.7 | 17.8 | -16.4
O=C(Cn1c(=O)oc2cc(S(=O)(=O)N3CCCC3)ccc21)N1CCN(c2ccccc2)CC1 | 22.7 | 38.9* | 2.4 | 14.4 | -0.2
Oc1cc2c(cc1C(c1ccc(Br)cc1)N1CCCC1)OCO2 (centres undefined) | 36.3 | 43.2* | 32.9 | 44.4 | 39.8
CCOc1ccccc1CN1CCN(Cc2nc3c(s2)CCCC3)CC1CCO (centres undefined) | 5.7 | 35.1* | 16.9 | 16.9 | 20.3
Cc1ccc(S(=O)(=O)NNC(=O)c2snnc2C)cc1 | 11.6 | 37.0* | 10.5 | -8.8 | 5.7
CN(C)CCC1c2ccc(Cl)cc2CCc2cccnc21 (centres undefined) (tested in a mixture with another compound) | -9.0 | 40.0* | -16.7 | 9.1 | 16.2
COc1ccc(C(=O)c2cc3c(cc2[N+](=O)[O-])OCCO3)cc1 | 19.4 | 0.1 | -11.0 | 6.9 | 20.9
Cc1c2c(nc3ccccc13)CCC(C)C2 (centres undefined) | 8.1 | 36.4* | -21.0 | 22.8 | 13.1
COc1ccc(S(=O)(=O)NNC(=O)c2ccccc2-n2cccc2)cc1 | 5.8 | 36.2* | 24.4 | 24.4 | 19.2
CCC1(C)Cc2ccccc2-c2[nH][nH]c(=O)c21 (centres undefined) | 14.3 | -12.6 | 10.9 | 7.5 | 18.5
CN(C)C(=O)CSc1cnc2ccccc2n1 | -4.5 | 27.8* | -10.3 | 21.5 | 5.9
CC(CCc1ccc(O)cc1)N(C)CCc1ccccc1 (centres undefined) | -54.8 | 25.8* | -9.5 | 24.6 | -21.0
Cc1cccc(/N=C/c2c(O)c3ccccc3oc2=O)n1 | -7.7 | 27.1* | -2.6 | 7.1 | 2.6
O=C1C=CC(=O)N1c1ccc(OC(F)F)cc1 | x | 111.8* | x | x | x
CN1CCOc2cc(S(=O)(=O)Nc3ccc(F)cc3)ccc21 | 6.8 | 26.1* | 1.9 | -3.3 | 17.5

High-throughput results as filed in PubChem.
